In PMC5540273 (PLoS ONE, 2017):

Assays:
Conditions in all cases: concentration: 1 μM, replicates: in singlicate; n = 1
AMPK-alpha1 = tested on: T1, AMPK-alpha1
T1 construct: gene PRKAA1

AMPK-alpha2 = tested on: T2, AMPK-alpha2
T2 construct: gene PRKAA2

ANKK1 = tested on: ANKK1
ARK5 = tested on: T3, ARK5
T3 construct: gene NUAK1

ASK1 = tested on: T4, ASK1
T4 construct: gene MAP3K5

ASK2 = tested on: T5, ASK2
T5 construct: gene MAP3K6

AURKA = tested on: AURKA
AURKB = tested on: AURKB
AURKC = tested on: AURKC
AXL = tested on: AXL
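Further: KINOMEscan kinase panel screen.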

| SMILES | %Inh (AMPK-alpha1) [%] | %Inh (AMPK-alpha2) [%] | %Inh (ANKK1) [%] | %Inh (ARK5) [%] | %Inh (ASK1) [%] | %Inh (ASK2) [%] | %Inh (AURKA) [%] | %Inh (AURKB) [%] | %Inh (AURKC) [%] | %Inh (AXL) [%] |
| --- | --- | --- | --- | --- | --- | --- | --- | --- | --- | --- |
| Fc1ccc(-c2nn3cccc(F)c3c2-c2ccncc2)cc1 [GW475620] | 42 | 19 | 0 | 16 | 8 | 0 | 0 | 45 | 46 | 3 |
| CCn1c(-c2ccccc2)nc2cnccc21 [SB-733416] | 0 | 0 | 0 | 8 | 28 | 17 | 0 | 0 | 30 | 10 |
| O=C(Nc1n[nH]c2nc(-c3cccs3)c(Br)cc12)C1CCCC1 [SB-743341] | 29 | 40 | 35 | 0 | 0 | 12 | 17 | 27 | 10 | 0 |
| Nc1nccc(-c2c(-c3ccc(F)cc3)ncn2C2CCN(Cc3ccccc3)CC2)n1 [SB-219980] | 0 | 3 | 59 | 15 | 0 | 0 | 21 | 22 | 0 | 9 |
| O=C(Nc1n[nH]c2nc(-c3cccs3)c(Br)cc12)C1CC1 [SB-735297] | 0 | 8 | 9 | 0 | 2 | 13 | 0 | 31 | 6 | 28 |
| Nc1cccc(-c2ccc3c(N)n[nH]c3c2)n1 [GSK2192730] | 0 | 0 | 17 | 0 | 0 | 13 | 8 | 15 | 22 | 0 |
| CC(=O)c1cccc(NC(=O)NC2CCN(c3ccnc(Nc4ccc(F)cc4)n3)C2)c1 (centres unmarked) [GSK1379710] | 0 | 0 | 19 | 31 | 20 | 0 | 12 | 0 | 21 | 5 |
| CNCc1ccc2nc(NC(=O)c3ccc(C(C)(C)C)cc3)cn2c1 | 0 | 13 | 40 | 0 | 21 | 0 | 8 | 22 | 25 | 15 |
| CCn1c(-c2c(N)noc2C)nc2cnccc21 [SB-737856] | 4 | 0 | 0 | 25 | 0 | 0 | 0 | 32 | 4 | 0 |
| CNc1nc(-c2ccc3c(N)n[nH]c3c2)cc(N2C[C@@H](C(=O)Nc3ccccc3)CC[C@H]2C)n1 [GSK2298859] | 0 | 0 | 1 | 25 | 0 | 12 | 12 | 16 | 43 | 8 |
| Cc1ccc(-c2nc(Nc3ccncc3)c3ccccc3n2)s1 [GSK189015] | 0 | 20 | 65 | 17 | 1 | 11 | 0 | 0 | 24 | 20 |
| CS(=O)(=O)CCNCc1nc(-c2ccc3ncnc(Nc4ccc(OCc5ccccc5)c(Cl)c4)c3c2)cs1.Cl [GW582764] | 0 | 0 | 0 | 0 | 0 | 0 | 0 | 23 | 0 | 0 |
| FC(F)(F)c1ccccc1-c1cc(-c2c[nH]nc2-c2ccccn2)ccn1 [GW679396] | 0 | 25 | 0 | 0 | 10 | 0 | 44 | 0 | 16 | 0 |
| Cc1c(Cn2c(C)c(C)n3c(=O)cc(N4CCOCC4)nc23)cccc1C(F)(F)F [GSK2328680] | 0 | 2 | 0 | 0 | 2 | 0 | 0 | 0 | 0 | 0 |
| COc1cccc(C2=C(Nc3cc(Cl)c(O)c(Cl)c3)C(=O)NC2=O)c1 [SB-390767] | 8 | 0 | 0 | 26 | 4 | 7 | 0 | 0 | 8 | 0 |
| COc1ccc(-c2coc3ccc(-c4nnc(C)o4)cc23)cc1 | 0 | 3 | 0 | 0 | 0 | 10 | 0 | 18 | 0 | 0 |
| CC(C)c1ccc(O)cc1Nc1ccnc2ccc(C(F)(F)F)cc12 [GW482059] | 20 | 13 | 0 | 0 | 1 | 0 | 0 | 0 | 0 | 14 |
